# Laboratory results: the supplement of paper PMC6992640
# Test system: WHIM2 (cells of a triple-negative basal-like breast cancer xenograft)
# Experiment: cell viability of combination (% of vehicle); higher = less cytotoxic
# Settings: 1 µM; 72 h; partner dose: 10 nM
# Description: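 PDX cells were treated for 72 h with each drug at 1 µM plus afatinib (10 nM; 1 µM for WHIM30). Luciferase viability is expressed as percent of vehicle.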
row,Structure (SMILES),cell viability of combination
1,CCCCCCCCCCCC[N+](C)(C)CCOc1ccccc1.[Br-] [Domiphen Bromide] + CN(C)C/C=C/C(=O)Nc1cc2c(Nc3ccc(F)c(Cl)c3)ncnc2cc1O[C@H]1CCOC1 [Afatinib],41.6
2,Cc1cc(C(C#N)c2ccc(Cl)cc2)c(Cl)cc1NC(=O)c1cc(I)cc(I)c1[O-].[Na+] (stereo not given) [Closantel Sodium] + CN(C)C/C=C/C(=O)Nc1cc2c(Nc3ccc(F)c(Cl)c3)ncnc2cc1O[C@H]1CCOC1 [Afatinib],49.1
3,Cc1cc(C(C#N)c2ccc(Cl)cc2)c(Cl)cc1NC(=O)c1cc(I)cc(I)c1O (stereo not given) [Closantel] + CN(C)C/C=C/C(=O)Nc1cc2c(Nc3ccc(F)c(Cl)c3)ncnc2cc1O[C@H]1CCOC1 [Afatinib],47
4,CCCCCCCCCCCCCCCC[n+]1ccccc1.[Cl-] [Cetylpyridinium Chloride] + CN(C)C/C=C/C(=O)Nc1cc2c(Nc3ccc(F)c(Cl)c3)ncnc2cc1O[C@H]1CCOC1 [Afatinib],32.2
5,CCCCCCCCCCCCCCCC[N+](C)(C)C.[Br-] [Cetrimonium Bromide (CTAB)] + CN(C)C/C=C/C(=O)Nc1cc2c(Nc3ccc(F)c(Cl)c3)ncnc2cc1O[C@H]1CCOC1 [Afatinib],38
